Source: PubChem BioAssay (NCI)
The panel holds about 83,000 compounds, 20% with a hit somewhere; the sample as a whole holds those more often.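 Testing used 96-well plates and a 48-hour single-concentration exposure. Example: -40 means 40% of the starting cells died.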 Unmarked numbers belong to inactive results. Active and inactive are the calls of the source.

What follows are molecules tested on SR leukemia (assay: NCI-60 one-dose screen, 48 h (100 = growth as untreated, 0 = no growth, -100 = all killed)). Conditions: 10 µM unless noted.
Procedure: Growth inhibition of the SR human tumor cell line is measured as a screen for anti-cancer activity. Cells are grown in 96 well plates and exposed to the test compound for 48 hours. Compounds are tested at a single concentration, which is 10^-5 M for most compounds. The reported endpoint is percent growth (GI% or GIPRCNT), where numbers from 0 - 100% represent growth inhibition, and numbers from -100% - 0 represent cell death. For example, a value of 40 represents 60% growth inhibition. A value of 0 means no net growth occurred over the course of the experiment. A value of -40 indicates 40% of cells at the beginning of the experiment died by the end of the experiment. A value of -100 means all cells are dead at the end of the experiment.
NCI-60 Human Tumor Cell Lines Screen was performed using the standard one-dose NCI protocol, which is described in more detail at https://dtp.cancer.gov/discovery_development/nci-60/default.htm.
Compounds with GIPRCNT values below 10 were considered active. Activity score was based on GIPRCNT using the following formula: […]
Score is 0 for GIPRCNT values of 100 or above, 50 for GIPRCNT values of 0, and 100 for GIPRCNT values of -100.
In the case of `CCN(CC)C(=S)SC(SC(=S)N(CC)CC)C(=O)c1nnn(-c2ccc([N+](=O)[O-])cc2)c1C`, the growth is reported as 55.3%. Molecule `O=C(c1cc2ccccc2o1)c1nn(-c2ccccc2)/c(=N/N=Cc2cn(-c3ccccc3)nc2-c2cc3ccccc3oc2=O)s1` has a growth of 72.7%. `COc1cc2c(c(OC)c1OC)C(=O)CC(c1cccc(NC(=O)c3ccc(Br)cc3)c1)O2` (stereo not given) was tested, and the growth was 3.88% (active). For `CS(=O)(=O)c1cccc(-c2c(-c3cccc(OS(N)(=O)=O)c3)nc3sccn23)c1`, the growth was 85.1%. Work on `COc1ccc(C2c3sc4c(F)cccc4c3Oc3nc[nH]c(=O)c32)cc1` (stereo not given) yielded a growth of 75.9%. In the case of `CC(=O)N1N=C(c2ccc(Nc3nc(Nc4ccc(Cl)cc4)nc(Nc4ccc(Cl)cc4)n3)cc2)CC1c1ccco1` (stereo not given), the growth is reported as 64.9%. For `Cc1cc(Cl)ccc1NC(=O)c1cc2ccccc2cc1O`, the growth was 3.8% (active). `Cc1ccc(/C=C2\CN(C(=O)OC(C)(C)C)C/C(=C\c3ccc(C)cc3)C2=O)cc1` was tested, and the growth was -13.1% (active). With `Oc1c(Cl)cc(Cl)cc1/C=N/Nc1nnc(N/N=C/c2cc(Cl)cc(Cl)c2O)c2ccccc12` the growth was 3.92% (active). Work on `O=C1NC(=O)c2c1c1c3ccccc3ccc1c1[nH]c3ccc(Br)cc3c21` yielded a growth of 11.4%. In the case of `O=C1N(Cc2ccccc2Cl)c2ccccc2C12NN=C(c1cccc(Cl)c1)S2` (stereo not given), the growth is reported as -1.58% (active). In the case of `CC1(C)CCC(S(=O)(=O)c2ccc3c(c2)/C(=N\O)c2cc(S(=O)(=O)N4CCC(O)(c5cccc(C(F)(F)F)c5)CC4)ccc2-3)CC1`, the growth is reported as -54% (active). For `Cc1ccccc1NC(=O)c1sc2nc(C)c(C(=O)/C=C/c3ccccc3)cc2c1N`, the growth was 24.4%. Molecule `O=C1Nc2ccccc2/C1=C\c1nc(-c2ccccc2F)n2ccccc12` has a growth of 49.6%. Molecule `CO[C@H]1/C=C(/C)CCC[C@H](C)[C@H](O)[C@@H](C)C(=O)C(C)(C)[C@@H](O)CC(=O)O[C@@H]1/C(C)=C/c1csc(C)n1` has a growth of 19.6%. In the case of `Cn1cc(-c2csc(-c3c[nH]c4ccc(Br)cc34)n2)c2cnccc21`, the growth is reported as -30.9% (active). `Cc1ccc(-c2nc3nc(-c4ccc(F)cc4)nc(N4CCNCC4)c3o2)cc1` was tested, and the growth was -29.5% (active). `O=[N+]([O-])c1ccc(S(=O)(=O)N2CCN(C3=NS(=O)(=O)c4ccccc4N3c3ccccc3)CC2)cc1` showed a growth of 40.5%. For `CC(C)(C)n1cc(-c2ccnc(NCCNS(=O)(=O)c3cccc4ccccc34)c2)c(-c2cccc(F)c2)n1`, the growth was -20.7% (active). `Cc1nn(-c2ccccc2)c(Oc2ccccn2)c1-c1nc2ccccc2s1` gave a growth of 33.9%. In the case of `COc1cc(NC(C)CCCNC(C)C)c2ncccc2c1OC` (stereo not given), the growth is reported as 110%. With `C[C@H](NC(=O)[C@@H](C)N)[C@H](Oc1ccc2c(cnn2-c2ccc(F)cc2)c1)c1ccc2c(c1)OCCO2` the growth was -41.9% (active). In the case of `O=C(Cn1cc(CN2C(=O)c3ccccc3S2(=O)=O)nn1)Nc1nc2ccccc2s1`, the growth is reported as 121%. `CC(=O)OC[C@]12CCC(C)(C)C[C@H]1[C@@]1(O)[C@H](O)C[C@@H]3[C@@]4(C)CCCNC(C)(C)[C@@H]4CC[C@@]3(C)[C@]1(C)CC2` was tested, and the growth was 99.3%. `C/C(=N/O)c1ccc(F)cc1` was tested, and the growth was 68%. For `CN1CCN(c2ccc(C(=O)Nc3cccc(C#Cc4cccc5[nH]nc(N)c45)c3)cc2C(F)(F)F)CC1`, the growth was -17.7% (active). `CN1C(=O)/C(=C/c2cn(-c3ccccc3)nc2-c2ccccc2)SC1=S` was tested, and the growth was 109%. Molecule `Oc1ccc(CN2CCC(N3CCCCC3)CC2)c2cccnc12` has a growth of 19.7%. Molecule `COc1cc2c(c(OC)c1OC)CCC(c1cccc(C(=O)Nc3cccc(Br)c3)c1)O2` (stereo not given) has a growth of 35.6%. `O=C(CCC(=O)N/N=C/c1ccccc1O)N/N=C/c1ccccc1O` was tested, and the growth was 27%. Molecule `O=C(Nn1c2c(sc1=Nc1ccccc1)C(=O)c1ccccc1C2=O)c1cc2ccc1CCc1ccc(cc1)CC2` has a growth of 61.1%. `COc1ccc(-c2nc(SCC(C)C)nc(N/N=C\c3ccc(F)cc3)c2C#N)cc1` was tested, and the growth was 46.7%. With `Cc1ccc(C(C(N)=O)C(C(N)=O)c2ccccc2)cc1` (stereo not given) the growth was 92%. Work on `COc1ccccc1NC(=O)Cn1cc(CN2CCN(c3ccnc4cc(Cl)ccc34)CC2)nn1` yielded a growth of 92.1%. `CC(C)(C)n1cc(-c2ccnc(NCCNS(=O)(=O)c3cccc(F)c3)c2)c(-c2ccccc2)n1` gave a growth of 32.6%. `COc1ccc(-c2cn(-c3cc(OC)c(OC)c(OC)c3)c(=O)n2C(C)=O)cc1` was tested, and the growth was 22.2%. With `O=C1/C(=C/c2ccc(Cl)c(Cl)c2)CN(C(=O)C(Cl)Cl)C/C1=C\c1ccc(Cl)c(Cl)c1` the growth was 4.68% (active). Work on `COc1ccc2cc(C(=O)c3coc4ccc(O)cc34)ccc2c1` yielded a growth of 78.9%. For `Cc1cc2c(O)c(-c3cc(Cl)ccc3Cl)c3sc(=O)oc3c2cc1C`, the growth was 54.3%. For `COCCn1c(-c2csc(-c3cn(C)c4ccc(OC)cc34)n2)cc2cccnc21`, the growth was 18.4%.
